Data reported in the supplement of paper PMC10849652.
Of roughly 8,800 targets only a part is listed; those with a hit were picked by preference. About 0.5% of all pairs of compound and target were hits. Values without a mark were called inactive.

How the values were obtained:
Assay in all cases: log2 fold change, soluble protein after heating vs DMSO (PISA); higher = thermal stabilisation; K562 lysate, 10 uM; active = over 0.2 and 3.5 SD of the protein, either way, in both replicates (recomputed)
vemurafenib = compound: CCCS(=O)(=O)Nc1ccc(F)c(C(=O)c2c[nH]c3ncc(-c4ccc(Cl)cc4)cc23)c1F [vemurafenib]
Method in brief: (§1)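 The values are log-two fold changes in thermal stability compared with solvent controls and come from duplicates. They were obtained by TMTpro 16plex LC-MS/MS, with channel sums equalised, on the supernatant after 21,000xg for 90 min. That supernatant came from crude K562 extract at 1 mg/mL protein treated with 10 μM compound for 30 min, heated for 3 min across 48°C-58°C, pooled and brought to 0.5% NP-40 at 4°C.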

[1] = compound: CCCS(=O)(=O)Nc1ccc(F)c(C(=O)c2c[nH]c3ncc(Cl)cc23)c1F
Method in brief: as §1

barasertib = compound: CCN(CCCOc1ccc2c(Nc3cc(CC(=O)Nc4cccc(F)c4)[nH]n3)ncnc2c1)CCOP(=O)(O)O [barasertib]
Method in brief: as §1

[2] = compound: CC[C@@H]1C(=O)N(C)c2cnc(Nc3ccc(C(=O)NC4CCN(C)CC4)cc3OC)nc2N1C1CCCC1
Method in brief: as §1

volasertib = compound: CC[C@@H]1C(=O)N(C)c2cnc(Nc3ccc(C(=O)N[C@H]4CC[C@H](N5CCN(CC6CC6)CC5)CC4)cc3OC)nc2N1C(C)C [volasertib]
Method in brief: as §1

[3] = compound: CCn1c(C(=O)N(C2CC2)C2CC2)cc2c3c(ncn3C)c(Nc3cc(C)n(C)n3)nc21
Method in brief: as §1

[4] = compound: CCn1cc(-c2ccnc3[nH]c(-c4cccc(CN(C)C)c4)cc23)c(-c2ccc(NC(=O)N(C)C)cc2)n1
Method in brief: as §1

[5] = compound: CN1CCC(CNc2ccc3ncc(-c4cccc(OC(F)(F)F)c4)n3n2)CC1
Method in brief: as §1

saracatinib = compound: CN1CCN(CCOc2cc(OC3CCOCC3)c3c(Nc4c(Cl)ccc5c4OCO5)ncnc3c2)CC1 [saracatinib]
Method in brief: as §1

sotrastaurin = compound: CN1CCN(c2nc(C3=C(c4c[nH]c5ccccc45)C(=O)NC3=O)c3ccccc3n2)CC1 [sotrastaurin]
Method in brief: as §1

alvocidib = compound: CN1CC[C@H](c2c(O)cc(O)c3c(=O)cc(-c4ccccc4Cl)oc23)[C@H](O)C1 [alvocidib]
Method in brief: as §1

Tubastatin A = compound: CN1CCc2c(c3ccccc3n2Cc2ccc(C(=O)NO)cc2)C1 [Tubastatin A]
Method in brief: as §1

[6] = compound: CNC(=O)C1=CC=CC=C1NC2=NC(=NC=C2Cl)NC3=C(C=C(C=C3)N4CCOCC4)OC
Method in brief: as §1

defactinib = compound: CNC(=O)c1ccc(Nc2ncc(C(F)(F)F)c(NCc3nccnc3N(C)S(C)(=O)=O)n2)cc1 [defactinib]
Method in brief: as §1

[7] = compound: CNc1nc(-c2ccc3c(N)n[nH]c3c2)cc(N2C[C@@H](C(=O)NC3CCCCC3)CC[C@H]2C)n1
Method in brief: as §1

encorafenib = compound: COC(=O)N[C@@H](C)CNc1nccc(-c2cn(C(C)C)nc2-c2cc(Cl)cc(NS(C)(=O)=O)c2F)n1 [encorafenib]
Method in brief: as §1

[8] = compound: COC(=O)[C@H](CCSC)NC(=O)C1=C(C=C(C=C1)NC[C@H](CS)N)C2=CC=CC=C2
Method in brief: as §1

alisertib = compound: COc1cc(Nc2ncc3c(n2)-c2ccc(Cl)cc2C(c2c(F)cccc2OC)=NC3)ccc1C(=O)O [alisertib]
Method in brief: as §1

[9] = compound: COc1cc2nc(-c3cc(F)ccc3O)nc(N[C@@H]3CNC[C@H]3C(C)(C)O)c2cc1OC
Method in brief: as §1

gefitinib = compound: COc1cc2ncnc(Nc3ccc(F)c(Cl)c3)c2cc1OCCCN1CCOCC1 [gefitinib]
Method in brief: as §1

UniProt Q96IY1, sequence (Q96IY1 whole entry, looked up): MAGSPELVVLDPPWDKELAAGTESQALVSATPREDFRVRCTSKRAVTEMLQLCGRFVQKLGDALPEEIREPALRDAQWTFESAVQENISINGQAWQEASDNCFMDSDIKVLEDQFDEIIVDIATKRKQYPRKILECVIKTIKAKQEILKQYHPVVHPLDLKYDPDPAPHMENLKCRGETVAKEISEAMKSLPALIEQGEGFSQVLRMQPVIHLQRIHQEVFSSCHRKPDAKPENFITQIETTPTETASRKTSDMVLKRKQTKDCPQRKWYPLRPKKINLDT
UniProt O76041, sequence (O76041 whole entry, looked up): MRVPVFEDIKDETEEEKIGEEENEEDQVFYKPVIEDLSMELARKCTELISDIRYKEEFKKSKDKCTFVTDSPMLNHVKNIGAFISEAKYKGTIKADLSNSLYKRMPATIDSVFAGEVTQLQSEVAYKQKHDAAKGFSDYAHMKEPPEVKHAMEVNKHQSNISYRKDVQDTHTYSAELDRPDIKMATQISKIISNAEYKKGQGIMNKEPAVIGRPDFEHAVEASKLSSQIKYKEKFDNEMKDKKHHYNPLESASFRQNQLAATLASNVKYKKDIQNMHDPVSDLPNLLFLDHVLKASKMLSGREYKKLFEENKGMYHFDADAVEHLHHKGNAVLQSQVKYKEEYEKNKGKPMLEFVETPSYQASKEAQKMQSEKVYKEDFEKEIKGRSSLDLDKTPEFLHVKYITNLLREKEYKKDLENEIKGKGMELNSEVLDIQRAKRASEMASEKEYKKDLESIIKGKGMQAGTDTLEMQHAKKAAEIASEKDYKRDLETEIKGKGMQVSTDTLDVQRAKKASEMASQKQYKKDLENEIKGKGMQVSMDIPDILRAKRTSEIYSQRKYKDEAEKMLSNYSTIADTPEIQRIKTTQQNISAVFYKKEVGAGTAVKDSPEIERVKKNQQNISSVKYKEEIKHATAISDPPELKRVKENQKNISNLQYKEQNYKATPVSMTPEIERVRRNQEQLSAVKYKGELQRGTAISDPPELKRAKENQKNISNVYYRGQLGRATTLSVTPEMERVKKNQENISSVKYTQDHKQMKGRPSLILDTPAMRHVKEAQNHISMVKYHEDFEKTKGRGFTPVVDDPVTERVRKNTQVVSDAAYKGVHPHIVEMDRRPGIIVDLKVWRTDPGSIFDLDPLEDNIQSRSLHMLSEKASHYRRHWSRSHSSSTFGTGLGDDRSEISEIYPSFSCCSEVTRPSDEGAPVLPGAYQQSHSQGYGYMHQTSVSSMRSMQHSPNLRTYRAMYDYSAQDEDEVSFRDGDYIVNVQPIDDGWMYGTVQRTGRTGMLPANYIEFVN
UniProt P35749, sequence (P35749 whole entry, looked up): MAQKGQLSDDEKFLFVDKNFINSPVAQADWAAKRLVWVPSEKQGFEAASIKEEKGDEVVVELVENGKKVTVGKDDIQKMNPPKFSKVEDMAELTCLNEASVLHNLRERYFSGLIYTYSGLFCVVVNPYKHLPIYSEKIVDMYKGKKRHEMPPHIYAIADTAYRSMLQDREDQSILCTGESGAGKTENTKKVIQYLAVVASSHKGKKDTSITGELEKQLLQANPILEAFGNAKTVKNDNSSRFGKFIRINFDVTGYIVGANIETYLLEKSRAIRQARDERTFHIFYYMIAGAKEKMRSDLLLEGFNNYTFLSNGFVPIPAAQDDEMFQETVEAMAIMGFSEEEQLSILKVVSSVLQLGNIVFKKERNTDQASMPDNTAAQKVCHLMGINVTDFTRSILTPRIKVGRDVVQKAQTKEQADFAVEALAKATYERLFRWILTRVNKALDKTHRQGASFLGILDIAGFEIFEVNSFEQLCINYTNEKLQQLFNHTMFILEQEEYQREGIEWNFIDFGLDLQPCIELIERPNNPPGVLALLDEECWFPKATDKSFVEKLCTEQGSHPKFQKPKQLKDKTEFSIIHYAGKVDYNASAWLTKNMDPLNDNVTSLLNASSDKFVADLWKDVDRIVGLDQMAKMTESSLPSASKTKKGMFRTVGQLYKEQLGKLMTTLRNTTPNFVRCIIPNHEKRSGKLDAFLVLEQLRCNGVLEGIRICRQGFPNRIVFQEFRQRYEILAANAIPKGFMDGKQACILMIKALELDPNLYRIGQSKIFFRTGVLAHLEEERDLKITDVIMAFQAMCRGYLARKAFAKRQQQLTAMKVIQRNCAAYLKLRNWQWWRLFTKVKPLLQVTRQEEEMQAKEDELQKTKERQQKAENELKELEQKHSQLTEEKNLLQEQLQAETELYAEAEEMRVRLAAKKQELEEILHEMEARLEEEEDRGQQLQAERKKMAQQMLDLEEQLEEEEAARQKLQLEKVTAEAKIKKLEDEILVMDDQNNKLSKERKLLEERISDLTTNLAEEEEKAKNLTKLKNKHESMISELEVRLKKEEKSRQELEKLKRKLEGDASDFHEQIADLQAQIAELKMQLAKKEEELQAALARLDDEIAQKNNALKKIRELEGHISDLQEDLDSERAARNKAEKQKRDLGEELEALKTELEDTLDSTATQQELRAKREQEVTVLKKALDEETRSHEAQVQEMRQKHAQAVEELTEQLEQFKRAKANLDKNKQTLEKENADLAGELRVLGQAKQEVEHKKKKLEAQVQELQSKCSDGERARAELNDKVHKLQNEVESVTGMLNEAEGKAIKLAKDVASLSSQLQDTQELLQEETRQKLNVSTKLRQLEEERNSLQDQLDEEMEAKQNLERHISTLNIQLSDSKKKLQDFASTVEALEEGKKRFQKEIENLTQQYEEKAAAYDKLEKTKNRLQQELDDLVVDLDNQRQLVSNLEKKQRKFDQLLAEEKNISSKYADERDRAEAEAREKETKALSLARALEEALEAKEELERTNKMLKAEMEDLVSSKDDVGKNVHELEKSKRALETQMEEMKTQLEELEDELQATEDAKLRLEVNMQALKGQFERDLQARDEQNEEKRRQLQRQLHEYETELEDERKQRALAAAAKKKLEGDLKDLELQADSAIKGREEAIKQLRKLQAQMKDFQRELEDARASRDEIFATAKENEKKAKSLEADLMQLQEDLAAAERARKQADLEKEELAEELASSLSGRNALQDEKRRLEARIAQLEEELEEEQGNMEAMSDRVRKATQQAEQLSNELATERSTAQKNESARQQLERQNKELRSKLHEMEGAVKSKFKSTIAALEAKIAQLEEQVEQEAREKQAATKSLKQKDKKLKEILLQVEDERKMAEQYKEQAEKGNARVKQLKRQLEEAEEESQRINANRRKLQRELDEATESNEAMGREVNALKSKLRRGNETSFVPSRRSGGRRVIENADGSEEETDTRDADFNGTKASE
UniProt Q15003, sequence (Q15003 whole entry, looked up): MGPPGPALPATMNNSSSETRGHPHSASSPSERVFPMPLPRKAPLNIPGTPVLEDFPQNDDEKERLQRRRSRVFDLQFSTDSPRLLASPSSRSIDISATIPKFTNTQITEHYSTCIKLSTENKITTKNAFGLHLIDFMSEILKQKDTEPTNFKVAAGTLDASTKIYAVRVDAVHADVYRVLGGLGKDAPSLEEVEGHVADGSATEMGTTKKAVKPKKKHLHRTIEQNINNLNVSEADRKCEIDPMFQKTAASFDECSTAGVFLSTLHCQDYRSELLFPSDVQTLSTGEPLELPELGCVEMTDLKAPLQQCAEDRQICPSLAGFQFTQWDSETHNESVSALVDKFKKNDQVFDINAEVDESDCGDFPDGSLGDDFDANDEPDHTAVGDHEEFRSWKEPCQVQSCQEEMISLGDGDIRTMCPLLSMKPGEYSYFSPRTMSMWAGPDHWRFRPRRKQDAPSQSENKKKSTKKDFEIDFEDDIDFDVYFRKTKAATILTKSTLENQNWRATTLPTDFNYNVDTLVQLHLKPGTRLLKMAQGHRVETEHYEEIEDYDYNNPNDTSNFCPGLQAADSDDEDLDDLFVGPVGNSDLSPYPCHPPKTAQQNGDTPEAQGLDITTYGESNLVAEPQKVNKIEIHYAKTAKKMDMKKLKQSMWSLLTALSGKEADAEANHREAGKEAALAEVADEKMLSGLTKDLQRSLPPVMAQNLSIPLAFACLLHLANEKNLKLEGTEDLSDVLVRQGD
UniProt Q9H4L5, sequence (Q9H4L5 whole entry, looked up): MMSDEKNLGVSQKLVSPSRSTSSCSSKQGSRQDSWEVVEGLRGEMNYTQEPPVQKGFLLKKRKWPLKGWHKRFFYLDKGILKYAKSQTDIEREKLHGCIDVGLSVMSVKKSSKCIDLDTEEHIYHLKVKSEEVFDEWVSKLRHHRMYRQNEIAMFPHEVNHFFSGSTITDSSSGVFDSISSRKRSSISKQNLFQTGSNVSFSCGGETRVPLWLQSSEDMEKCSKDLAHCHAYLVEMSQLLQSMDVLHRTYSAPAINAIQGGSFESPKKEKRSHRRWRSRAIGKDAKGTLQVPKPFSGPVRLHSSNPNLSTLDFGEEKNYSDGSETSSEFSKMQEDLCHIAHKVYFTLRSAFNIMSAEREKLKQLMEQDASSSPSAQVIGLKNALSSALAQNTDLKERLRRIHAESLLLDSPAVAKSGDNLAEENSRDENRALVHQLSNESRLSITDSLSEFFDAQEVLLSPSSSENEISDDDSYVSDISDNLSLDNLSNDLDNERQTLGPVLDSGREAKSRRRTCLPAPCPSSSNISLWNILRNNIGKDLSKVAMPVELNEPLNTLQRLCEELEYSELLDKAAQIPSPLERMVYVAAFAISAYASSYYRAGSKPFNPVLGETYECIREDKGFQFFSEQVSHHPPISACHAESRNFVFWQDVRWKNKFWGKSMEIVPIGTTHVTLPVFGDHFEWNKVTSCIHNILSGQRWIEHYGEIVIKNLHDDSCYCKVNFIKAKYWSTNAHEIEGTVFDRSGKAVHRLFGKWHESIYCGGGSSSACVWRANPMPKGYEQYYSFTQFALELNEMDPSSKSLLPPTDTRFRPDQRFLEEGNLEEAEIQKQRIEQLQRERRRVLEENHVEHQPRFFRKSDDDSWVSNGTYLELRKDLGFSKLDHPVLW

Target	log2 fold change (vemurafenib)	log2 fold change [1]	log2 fold change (barasertib)	log2 fold change [2]	log2 fold change (volasertib)	log2 fold change [3]	log2 fold change [4]	log2 fold change [5]	log2 fold change (saracatinib)	log2 fold change (sotrastaurin)	log2 fold change (alvocidib)	log2 fold change (Tubastatin A)	log2 fold change [6]	log2 fold change (defactinib)	log2 fold change [7]	log2 fold change (encorafenib)	log2 fold change [8]	log2 fold change (alisertib)	log2 fold change [9]	log2 fold change (gefitinib)
NUP210 (UniProt Q8TEM1)	-0.009	0.048	0.072	-0.004	0.006	0.036	0.012	-0.015	0.029	-0.004	0.014	0.107	-0.061	0.035	-0.011	0.086	0.145	0.009	0.002	0.003
MRPL51 (UniProt Q4U2R6)	0.032	0.028	0	-0.044	0.022	0.038	-0.309	0.16	0.02	0.008	-0.039	-0.018	0.016	0.198	-0.002	0.088	-0.208	-0.005	-0.005	-0.044
MTA2 (UniProt O94776)	0.007	0.018	0.026	0.03	-0.008	0.025	-0.021	-0.031	0.015	0.042	0.005	-0.049	-0.002	0.016	-0.01	0.009	0.134	0.012	-0.005	-0.02
NCAPH (UniProt Q15003)	-0.015	0.001	0.012	-0.046	-0.044	0.027	-0.057	-0.035	-0.016	0.015	0.007	-0.089	0.008	0.015	0.023	0.013	0.063	0.015	0.018	0.006
MRPL58 (UniProt Q14197)	0.104	-0.017	0.033	-0.033	-0.043	0.004	0.148	-0.151	0.04	0.019	0	-0.065	0.027	-0.045	0.033	0.011	-0.078	-0.021	-0.02	-0.04
NSL1 (UniProt Q96IY1)	-0.017	0	-0.06	0.005	0.007	0.048	-0.016	0.047	0.012	0.005	-0.026	-0.084	0.016	0.034	-0.004	-0.055	0.094	0.019	-0.014	-0.004
OSBP2 (UniProt Q969R2)	-0.056	-0.014	-0.055	0.062	-0.077	-0.001	-0.881 (active)	0.279	0.068	0.104	-0.211	0.047	-0.102	0.011	-0.032	0.04	-0.1	0.052	-0.033	0.011
NEBL isoform 2 (UniProt O76041)	0.014	0.009	-0.078	0.02	0.051	-0.041	-0.108	0.084	0.023	-0.039	-0.079	0.07	0.012	0.011	0.023	0.009	-0.043	-0.024	-0.003	0.037
NEBL (UniProt O76041)	0.034	-0.027	0.066	0.039	0.014	-0.014	0.29 (active)	-0.002	-0.035	0.085	0.149	0.022	-0.048	0.024	0.043	-0.083	0.015	-0.134	-0.005	0
NBEAL2 (UniProt Q6ZNJ1)	-0.047	0.021	0.045	-0.053	-0.128	0.01	0.013	-0.037	0.013	0	0.031	-0.141	-0.005	0.022	0.033	0.003	-0.029	-0.053	-0.009	0.01
NCOR1 (UniProt O75376)	-0.005	-0.01	0.018	0.043	0.002	-0.014	-0.002	-0.033	0.006	0.006	-0.028	-0.027	0.018	0.06	0.021	0.015	-0.007	0.01	0.018	-0.019
MYH11 isoform 2 (UniProt P35749)	0.027	0.016	0.016	-0.011	-0.025	0.091	0.25 (active)	-0.033	0.029	0.002	-0.042	-0.069	-0.028	-0.083	0.031	-0.002	0.07	0.002	-0.005	0.031
ORC5 (UniProt O43913)	-0.059	-0.001	-0.052	-0.156	-0.023	0.013	-0.038	0.01	-0.001	0.024	0.001	-0.163	0.001	0.062	-0.008	0.049	0.165	-0.004	0.006	-0.011
OAT (UniProt P04181)	0.066	0.003	-0.012	-0.019	-0.014	-0.006	-0.119	0.014	-0.004	-0.024	-0.023	-0.016	-0.03	-0.016	-0.023	-0.022	0.091	0.036	0.006	0.008
OSBPL3 isoform 2 (UniProt Q9H4L5)	0.018	0.01	0.005	-0.053	-0.139	0.025	-0.013	-0.068	0.04	0.018	-0.013	-0.161	0.056	-0.11	-0.033	0.03	0.052	-0.043	-0.002	0.206
MYCBP2 (UniProt O75592)	-0.026	0.036	0.037	0.017	-0.019	-0.01	-0.117	0.083	0.033	-0.029	-0.046	-0.098	0.024	0.019	0.003	0.055	-0.015	0.007	0.032	-0.004
